Where a name gives a salt, the structure may show the parent alone.
Assays:
Test in all cases: lowest phenotypically active concentration; higher = less potent
Details in all cases: treatment time: 24 h
A549-TP53BP1-CLTA = test system: A549-TP53BP1-CLTA
In short: (§1)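 The reporter lines, fifteen in total and built by gene editing in A549, HepG2 and WPMY1 cells, used BFP for segmentation alongside GFP and RFP/FusionRed markers. Each was treated at 0.3, 1, 3 or 9 µM for 24 h in four wells and then imaged live, with live-cell features normalised to solvent control wells. Deviation meant ≥3 of 4 wells beyond the 95th percentile of control Euclidean distances; reproducibility meant a median replicate Pearson correlation above the 95th percentile of non-replicates. Only conditions meeting both were scored as phenotypically active.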

A549-TUBA1B-RELA = test system: A549-TUBA1B-RELA
In short: as §1

HepG2-ACTB-RAB5A = test system: HepG2-ACTB-RAB5A
In short: as §1

HepG2-CANX-COX4 = test system: HepG2-CANX-COX4
In short: as §1

HepG2-GM130-SQSTM1 = test system: HepG2-GM130-SQSTM1
In short: as §1

WPMY1-ACTB-RAB5A = test system: WPMY1-ACTB-RAB5A
In short: as §1

WPMY1-CANX-COX4 = test system: WPMY1-CANX-COX4
In short: as §1

WPMY1-GM130-SQSTM1 = test system: WPMY1-GM130-SQSTM1
In short: as §1

WPMY1-TP53BP1-CLTA = test system: WPMY1-TP53BP1-CLTA
In short: as §1

WPMY1-TUBA1B-RELA = test system: WPMY1-TUBA1B-RELA
In short: as §1

Measured: lowest phenotypically active concentration

Cc1c(CN2CCN(C(=O)[C@H](C)O)CC2)sc2c(N3CCOCC3)nc(-c3cnc(N)nc3)nc12
≤ 0.3 µM: all assays above

CC[C@]1(O)C[C@@H]2CN(CCc3c([nH]c4ccccc34)[C@@](C(=O)OC)(c3cc4c(cc3OC)N(C=O)[C@H]3[C@@](O)(C(=O)OC)[C@H](OC(C)=O)[C@]5(CC)C=CCN6CC[C@]43[C@@H]65)C2)C1 [vincristine]
≤ 0.3 µM: all assays above

CN1CC[C@H](c2c(O)cc(O)c3c(=O)cc(-c4ccccc4Cl)oc23)[C@H](O)C1 [Flavopiridol hydrochloride]
≤ 0.3 µM: all assays above

CO[C@@H]1[C@H](N(C)C(=O)c2ccccc2)C[C@H]2O[C@]1(C)n1c3ccccc3c3c4c(c5c6ccccc6n2c5c31)C(=O)NC4
1 µM: WPMY1-GM130-SQSTM1
≤ 0.3 µM: all other assays above

CC1(C)CC(=O)C2=C(C1)NC(=S)NC2c1cccc(O)c1 (stereo not given) [Dimethylenastron]
3 µM: A549-TP53BP1-CLTA | WPMY1-CANX-COX4
1 µM: all other assays above

O=C(Nc1cccc(Cl)c1)Nc1ncc(CCNc2ncnc3ccsc23)s1 [SNS 314 mesylate]
≤ 0.3 µM: all assays above

COc1c(C)cnc(Cn2cnc3c(Cl)nc(N)nc32)c1C
≤ 0.3 µM: all assays above

NC1(C(=O)N[C@@H](CCO)c2ccc(Cl)cc2)CCN(c2ncnc3[nH]ccc23)CC1
3 µM: A549-TUBA1B-RELA | HepG2-ACTB-RAB5A | HepG2-CANX-COX4
1 µM: all other assays above

COc1ccc(S(=O)(=O)N(CCO)c2ccccc2CN(C)C/C=C/c2ccc(Cl)cc2)cc1
3 µM: A549-TUBA1B-RELA | HepG2-CANX-COX4
9 µM: all other assays above

COc1ccc2cc1Oc1ccc(cc1)C[C@H]1c3cc(c(OC)cc3CCN1C)Oc1c(OC)c(OC)cc3c1[C@H](C2)N(C)CC3 [Tetrandrine]
≤ 0.3 µM: A549-TUBA1B-RELA | HepG2-GM130-SQSTM1 | WPMY1-GM130-SQSTM1
3 µM: HepG2-CANX-COX4 | WPMY1-TP53BP1-CLTA
1 µM: all other assays above

Cc1cc(C)cc(C(=O)NOCCCCCC(=O)NO)c1
1 µM: A549-TP53BP1-CLTA | HepG2-GM130-SQSTM1 | WPMY1-ACTB-RAB5A
≤ 0.3 µM: all other assays above

Cc1ccc(NC(=O)c2ccc(CN3CCN(C)CC3)cc2)cc1Nc1nc(-c2cccnc2)cs1 [masitinib]
≤ 0.3 µM: WPMY1-GM130-SQSTM1
9 µM: A549-TP53BP1-CLTA | WPMY1-TP53BP1-CLTA | WPMY1-TUBA1B-RELA
3 µM: all other assays above

Oc1ccc(-c2nc(-c3ccc(F)cc3)c(-c3ccncc3)[nH]2)cc1
9 µM: WPMY1-ACTB-RAB5A | WPMY1-CANX-COX4 | WPMY1-TP53BP1-CLTA
≤ 0.3 µM: HepG2-GM130-SQSTM1
1 µM: A549-TP53BP1-CLTA | HepG2-CANX-COX4
3 µM: all other assays above

C=CC(=O)Nc1cccc(Nc2nc(Nc3ccc(OCCOC)cc3)ncc2F)c1
9 µM: A549-TUBA1B-RELA | WPMY1-TP53BP1-CLTA
3 µM: all other assays above

Cc1cnc(NC(=O)Nc2cc(Br)c(C)cc2OC[C@@H]2CNCCO2)cn1
≤ 0.3 µM: WPMY1-ACTB-RAB5A
3 µM: HepG2-ACTB-RAB5A | WPMY1-GM130-SQSTM1
9 µM: HepG2-CANX-COX4
1 µM: all other assays above

COc1cc2nc(N3CCCN(C)CC3)nc(NC3CCN(Cc4ccccc4)CC3)c2cc1OC
≤ 0.3 µM: A549-TUBA1B-RELA | HepG2-ACTB-RAB5A | HepG2-GM130-SQSTM1 | WPMY1-GM130-SQSTM1
1 µM: all other assays above

CN(C)c1ccc(C(=O)NCCCCCCC(=O)NO)cc1
1 µM: HepG2-GM130-SQSTM1 | WPMY1-ACTB-RAB5A
≤ 0.3 µM: all other assays above

CCOC(=O)CCNc1cc(N2CCc3ccccc3CC2)nc(-c2ccccn2)n1
9 µM: WPMY1-ACTB-RAB5A | WPMY1-CANX-COX4 | WPMY1-TUBA1B-RELA
3 µM: all other assays above

Nc1ncnc2c1nc(Cl)n2C1O[C@H](CO)[C@@H](O)[C@H]1O (stereo not given in full) [8-Chloroadenosine]
1 µM: A549-TP53BP1-CLTA | A549-TUBA1B-RELA | HepG2-ACTB-RAB5A | HepG2-GM130-SQSTM1
9 µM: WPMY1-ACTB-RAB5A
3 µM: all other assays above

CCNC(=O)c1noc(-c2cc(C(C)C)c(O)cc2O)c1-c1ccc(CN2CCOCC2)cc1
≤ 0.3 µM: all assays above

OC[C@H]1O[C@@H](n2cnc3c(NCc4ccco4)ncnc32)[C@H](O)[C@@H]1O [Kinetin riboside]
3 µM: A549-TP53BP1-CLTA | A549-TUBA1B-RELA | HepG2-GM130-SQSTM1 | WPMY1-CANX-COX4 | WPMY1-TUBA1B-RELA
1 µM: all other assays above

Nc1ccc(-c2ccc3ncc4ccc(=O)n(-c5cccc(C(F)(F)F)c5)c4c3c2)cn1 [Torin 2]
≤ 0.3 µM: all assays above

O=C1Nc2ccc(F)cc2C1=C1Nc2ccccc2C1=NO [5'-Fluoroindirubinoxime]
≤ 0.3 µM: HepG2-ACTB-RAB5A | HepG2-CANX-COX4 | WPMY1-CANX-COX4 | WPMY1-TP53BP1-CLTA
1 µM: all other assays above

CN(C)C1CCN(C(=O)c2ccc(NC(=O)Nc3ccc(-c4nc(N5CCOCC5)nc(N5CCOCC5)n4)cc3)cc2)CC1
≤ 0.3 µM: all assays above

CCCCc1oc2ccccc2c1C(=O)c1cc(I)c(OCCN(CC)CC)c(I)c1 [amiodarone]
3 µM: A549-TUBA1B-RELA
9 µM: all other assays above

CCC(=O)N1CCN(c2ccc(-n3c(=O)ccc4cnc5ccc(-c6cnc7ccccc7c6)cc5c43)cc2C(F)(F)F)CC1 [Torin 1]
≤ 0.3 µM: all assays above

COc1cc2c(Nc3ccc(Br)cc3F)ncnc2cc1OCC1CCN(C)CC1 [vandetanib]
9 µM: WPMY1-TP53BP1-CLTA
1 µM: A549-TUBA1B-RELA
3 µM: all other assays above

Cc1c[nH]c2nccc(Oc3c(F)cc(Nc4cc(Cl)nc(N)n4)cc3F)c12
1 µM: A549-TUBA1B-RELA | WPMY1-TP53BP1-CLTA
≤ 0.3 µM: all other assays above

CN(C)CCCNc1c2c(=O)n(C)c(=O)nc-2n(C)c2ccccc12
3 µM: WPMY1-TUBA1B-RELA
9 µM: all other assays above

Cc1cc(Nc2ncc3c(n2)N(C)C(=O)N(c2cc(NC(=O)c4cccc(C(F)(F)F)c4)ccc2C)C3)n(C)n1 [Pluripotin]
1 µM: WPMY1-CANX-COX4 | WPMY1-TP53BP1-CLTA | WPMY1-TUBA1B-RELA
≤ 0.3 µM: all other assays above

COc1ccccc1-c1c[nH]c2ncc(-c3cncc(C(=O)N(C)C)c3)cc12
3 µM: WPMY1-TUBA1B-RELA
≤ 0.3 µM: all other assays above

CC(C)NCCCn1c(Sc2cc3c(cc2I)OCO3)nc2c(N)ncnc21
≤ 0.3 µM: all assays above

C[C@@H]1CN(CC(=O)Nc2ccc3c(c2)Cc2cccc(-c4cc(=O)cc(N5CCOCC5)o4)c2S3)C[C@H](C)O1
9 µM: A549-TP53BP1-CLTA | A549-TUBA1B-RELA | WPMY1-TUBA1B-RELA
1 µM: HepG2-ACTB-RAB5A
3 µM: all other assays above

C=CC(=O)Nc1cccc(CN2C(=O)N(c3c(Cl)c(OC)cc(OC)c3Cl)Cc3cnc(NCCCCN(CC)CC)nc32)c1 [FIIN 1 hydrochloride]
1 µM: A549-TUBA1B-RELA | WPMY1-CANX-COX4 | WPMY1-TUBA1B-RELA
3 µM: A549-TP53BP1-CLTA | HepG2-CANX-COX4
≤ 0.3 µM: all other assays above

CCc1cc(-c2n[nH]c(C)c2-c2ccc3c(c2)OCCO3)c(O)cc1O
3 µM: all assays above

COCC(=O)O[C@]1(CCN(C)CCCc2nc3ccccc3[nH]2)CCc2cc(F)ccc2[C@@H]1C(C)C [mibefradil]
3 µM: A549-TUBA1B-RELA
9 µM: all other assays above

COc1ccc2[nH]c(C(=O)c3ccccc3)cc2c1
3 µM: WPMY1-CANX-COX4
≤ 0.3 µM: all other assays above

CCc1cccc(CC)c1NC(=O)N1Cc2[nH]nc(NC(=O)c3ccc(N4CCN(C)CC4)cc3)c2C1
3 µM: A549-TP53BP1-CLTA
≤ 0.3 µM: HepG2-ACTB-RAB5A | HepG2-CANX-COX4 | HepG2-GM130-SQSTM1
1 µM: all other assays above

Nc1nc(Cl)nc2c1ncn2[C@@H]1O[C@H](CO)[C@@H](O)[C@@H]1F [clofarabine]
9 µM: WPMY1-CANX-COX4
1 µM: A549-TP53BP1-CLTA | A549-TUBA1B-RELA
3 µM: WPMY1-GM130-SQSTM1
≤ 0.3 µM: all other assays above

— the supplement of paper PMC7411054
